Data taken from PubChem BioAssay AID504554 (Johns Hopkins Ion Channel Center, 2011).
Active and inactive are the calls of the source.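 How the source made its calls: active means peak TRPC4 channel inhibition over 30% at some tested dose, plus a fitted dose response curve; inactive means no inhibition at any dose, or no curve fitted.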

The compounds below were run against Short transient receptor potential channel 4 (Mus musculus) (UniProt Q9QUQ5) (assay: mouse TRPC4 blockers in HEK293 cells – cell-based, HEK293 TRPC4/mu-opioid, concentration-response, selectivity assay for TRPC6 selective inhibitor project, SAR follow-up (AID 504554)). Settings: DAMGO-evoked Fluo-4 calcium ratio; series mostly up to 6.67 µM; fluorescence ratio, lower = inhibition: at the top concentration.
Chain of Short transient receptor potential channel 4 (Mus musculus) (Q9QUQ5 whole entry, looked up): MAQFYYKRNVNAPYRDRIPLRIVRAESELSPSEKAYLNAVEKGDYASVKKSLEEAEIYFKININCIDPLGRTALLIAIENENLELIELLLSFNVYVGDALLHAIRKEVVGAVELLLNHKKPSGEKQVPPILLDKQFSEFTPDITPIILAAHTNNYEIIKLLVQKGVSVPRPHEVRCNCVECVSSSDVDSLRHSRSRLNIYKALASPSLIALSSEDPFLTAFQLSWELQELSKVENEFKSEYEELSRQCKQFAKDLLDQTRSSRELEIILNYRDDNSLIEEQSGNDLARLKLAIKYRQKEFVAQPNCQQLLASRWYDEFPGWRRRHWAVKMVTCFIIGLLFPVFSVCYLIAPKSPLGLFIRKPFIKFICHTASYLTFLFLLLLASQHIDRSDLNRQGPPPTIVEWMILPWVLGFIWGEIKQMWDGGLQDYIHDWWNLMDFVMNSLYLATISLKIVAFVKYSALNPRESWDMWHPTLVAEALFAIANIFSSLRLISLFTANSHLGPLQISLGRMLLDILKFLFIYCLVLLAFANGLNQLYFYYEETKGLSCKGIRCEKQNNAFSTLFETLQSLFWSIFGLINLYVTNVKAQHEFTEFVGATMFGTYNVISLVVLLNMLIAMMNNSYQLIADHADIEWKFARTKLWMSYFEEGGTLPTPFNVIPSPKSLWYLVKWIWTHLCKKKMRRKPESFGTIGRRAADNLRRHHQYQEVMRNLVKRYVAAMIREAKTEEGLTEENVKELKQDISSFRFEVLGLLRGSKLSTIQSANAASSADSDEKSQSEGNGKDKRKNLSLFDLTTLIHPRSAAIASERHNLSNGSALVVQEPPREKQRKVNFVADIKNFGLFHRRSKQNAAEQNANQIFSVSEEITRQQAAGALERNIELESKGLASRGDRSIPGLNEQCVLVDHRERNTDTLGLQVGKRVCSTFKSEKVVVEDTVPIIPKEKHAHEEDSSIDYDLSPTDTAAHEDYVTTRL

Fluorescence ratio, lower = inhibition, inactive:
CCOc1ccc(CNc2ccc3c(c2)ncn3C)cc1 54.2
COc1ccc(CNc2ccc3c(c2)ncn3C(C)(C)C)cc1OC 50
COc1ccc(OC)c(CNc2ccc3c(c2)ncn3C(C)(C)C)c1 42.2
CC(C)(C)n1cnc2cc(NCc3ccccc3Cl)ccc21 38.5
CC(C)c1ccc(CNc2ccc3c(c2)ncn3C(C)(C)C)cc1 38.7
Cc1ccc(CNc2ccc3c(c2)ncn3C(C)(C)C)cc1 41.2
CCOc1ccc(CNc2ccc3c(c2)ncn3-c2ccccc2)cc1 52.6
COc1ccc(CNc2ccc3c(c2)ncn3-c2ccccc2)cc1 47
CC(C)(C)n1cnc2cc(NCc3ccc(Cl)cc3Cl)ccc21 39.5
COc1cccc(CNc2ccc3c(c2)ncn3C)c1OC 53.2

outcome, inactive:
CN(C)c1ccc(CNc2ccc3c(c2)ncn3C(C)(C)C)cc1
